# Experimental data: PubChem BioAssay AID493240 (Broad Institute, 2011)
# Hit rate of the full screen: of about 1,300 compounds, about 270 (21%) were called active. How the calls were made is not given here. Not all results are given here. Entries with a potency or affinity are not part of this list.
# Assay: cytotoxicity in parental SK-MEL-5 melanoma cells – cell-based, CellTiter-Glo, cherry-picked, set 3, orthogonal assay for MITF inhibitor project, dose response (AID 493240)
# Conditions: SK-MEL-5 viability, ATP luminescence (CellTiter-Glo), 24 h; series mostly up to 35 µM; activity change, negative = viability loss: at the top concentration
row,Compound,"activity change, negative = viability loss"
1,O=Cc1ccc(N2Cc3ccccc3C2)cc1,-7.44% (inactive)
2,Cc1ccc(C(=O)c2coc3ccc(O)c(Cl)c23)cc1,12.7% (inactive)
3,COCc1cc(C)nc2sc(C(=O)Nc3cccc(OC)c3)c(N)c12,-11.7% (inactive)
4,COc1ccc(CNC(=O)CN2C(=O)C3C4C=CC(C4)C3C2=O)cc1 (stereo not given),0.978% (inactive)
5,CN(C)CC1CC/C(=C\c2ccc(O)cc2)C1=O (stereo not given),-22.2% (inactive)
6,Cc1cc(NC(=O)c2ccc(Cl)cc2Cl)no1,14.1% (inactive)
7,N/C(=N\OC(=O)c1ccncc1)c1cccc([N+](=O)[O-])c1,-2.01% (inactive)
8,O=[N+]([O-])/C=C\c1ccc(N2CCOCC2)cc1,-35.8% (inactive)
9,COc1cccc2sc(N3CCN(C(=O)c4ccc([N+](=O)[O-])o4)CC3)nc12,-18.1% (inactive)
10,Oc1c(Cl)cc(Cl)cc1/C=N/Nc1ncc(Br)cn1,-3.51% (inactive)
11,O=C(Cc1cccs1)NCc1ccc(Cl)cc1Cl,-5.37% (inactive)
12,c1ccc(OCc2nc3ccccc3[nH]2)cc1,-20.8% (inactive)
13,CC(=O)c1c(C)[nH]c(C(=O)Nc2ccc(C)c(C)c2)c1C,-11.8% (inactive)
14,BrC(=C\c1ccccc1)/C=N/n1cnnc1,-22.9% (inactive)
15,Nc1nc2ccccc2n1/N=C/c1ccc(-c2ccccc2)o1,12.6% (inactive)
16,O=[N+]([O-])c1ccc(/C=N/n2c(CO)nc3ccccc32)s1,-1.15% (inactive)
17,Cc1cc2ncn(/N=C/c3ccc([N+](=O)[O-])o3)c2cc1C,-20.7% (inactive)
18,CN(C(=O)/C=C/c1ccc([N+](=O)[O-])s1)c1ccccc1,-16.1% (inactive)
19,Cc1ccc(C)c(-n2c3nc(=O)[nH]c(=O)c-3cc3cc([N+](=O)[O-])ccc32)c1,-45.3% (inactive)
20,O=C(Nc1ccc(F)c(Cl)c1)c1ccc2c(c1)OCO2,-8.59% (inactive)
21,COc1ccccc1N1CCN(/N=C\c2ccccc2)CC1,10.1% (inactive)
22,CC(C)(C)N=Cc1cc(-c2ccccc2)sc1O,-6.91% (inactive)
23,N#Cc1ccc(-c2cccnc2)nc1SCC(=O)c1ccccc1,-10.9% (inactive)

row,Compound,"activity change, negative = viability loss"
1,COc1ccc(C(=O)Nc2nc3ccc(OC)cc3s2)cc1,-8.59% (inactive)
2,CC(=C/c1ccco1)/C=N/N1CCN(c2ccccc2)CC1,-29.7% (inactive)
3,CCCN(CC(=O)Nc1ccccc1C)C(=O)CCl,0.668% (inactive)
4,Cc1nc(-c2ccccn2)sc1C(=O)Nc1ccc(F)cc1F,-13.2% (inactive)
5,COc1ccc(N/C=C\C(=O)c2ccc3ccccc3c2)cc1,5.37% (inactive)
6,CC(=O)Nc1cccc2c1Cc1ccccc1-2,7.43% (inactive)
7,Cc1c(NC(=O)c2ccc([N+](=O)[O-])o2)cccc1-c1nc2ncccc2o1,-46.9% (inactive)
8,CCN(CC)S(=O)(=O)c1cccc(C(=O)N/N=C(\C)c2ccc(O)cc2O)c1,-6.57% (inactive)
9,CCCCCCN1C=CC(=C2C(=O)c3ccccc3C2=O)C=C1,-33.1% (inactive)
10,CC(C)CC(=O)NC(c1cccs1)c1ccc2cccnc2c1O (stereo not given),-34.1% (inactive)
11,O=C(/C=C/c1ccccc1Cl)NC1CCCCC1,5.66% (inactive)
12,COCCN(C(=O)CCl)C(C(=O)NC1CCCCC1)c1ccccc1C (stereo not given),-12.2% (inactive)
13,COc1ccc(/C=C/C(=O)NC(=S)N2CCN(c3ccccc3OC)CC2)cc1,-5.38% (inactive)
14,COCCn1c(C)cc(C(=O)CSc2nnc(C)s2)c1C,-11.4% (inactive)
15,c1ccc(CSc2nnc(-c3ccco3)n2Cc2ccco2)cc1,-8.61% (inactive)
16,N#Cc1c(NC(=O)CSc2ncn[nH]2)sc2c1CCCC2,5.56% (inactive)
17,COc1ccc(-c2cc(-c3ccc(OC)c(OC)c3)n[nH]2)c(O)c1,-23.7% (inactive)
18,CCCC1=Nc2cc(C(=O)NCCN3CCCC3)ccc2Sc2ccccc21,-42.8% (inactive)
19,N#CC(C#N)=C1C=CC=CN1/C(=C\c1ccco1)C(=O)c1ccc(Cl)cc1,-21.5% (inactive)
20,O=C(Nc1ccc2c(c1)OCCO2)c1coc2ccccc2c1=O,2.93% (inactive)
21,O=C(NCc1ccccc1)NC1(C(=O)Nc2ccc3c(c2)OCCO3)CCCCC1,6.86% (inactive)
22,COc1ccc(/C=N/NC(=O)Cc2cccs2)cc1,-10.2% (inactive)
23,CCOC(=O)/C=c1\s/c(=C\c2ccc3cc(OC)ccc3c2)c(=O)n1CC(=O)NCC1CCCO1 (stereo not given),-29.1% (inactive)

row,Compound,"activity change, negative = viability loss"
1,COc1ccc(N(CC(=O)NCC2CCCO2)S(=O)(=O)c2ccccc2)cc1OC (stereo not given),5.1% (inactive)
2,CC(C)(C)C(=O)Cn1ncc(Br)c(Br)c1=O,0.059% (inactive)
3,Cn1cc(C(=O)CCl)c2ccccc21,-42.3% (inactive)
4,Cc1ccc2c(C(=O)CCl)c(C)[nH]c2c1,-25.4% (inactive)
5,COc1ccccc1N1C(=O)N(C(C)=O)C2C1Nc1ccccc1N2C (stereo not given),-28.2% (inactive)
6,Cc1cccc(OCc2nc3ccccc3n2C)c1,7.63% (inactive)
7,Cc1nc(NC(=O)C2CC2)sc1C(=O)Nc1ccccc1Cl,8.3% (inactive)
8,O=C(CC(=O)c1ccccc1)Nc1ccccc1,3.63% (inactive)
9,CCOc1ccc(N=C(C)C2=C(O)c3ccccc3C2=O)cc1,-3.12% (inactive)
10,CCCCOC(=O)Nc1ccc2c(C)cc(=O)oc2c1,-13.8% (inactive)
11,COc1ccc(S(=O)NC2CCCCC2)c(OC)c1C (stereo not given),2.77% (inactive)
12,COc1cc(CN2CCC(Cc3ccccc3)CC2)cc(OC)c1OC,1.19% (inactive)
13,CCOC(=O)C1(Cc2cccc(OC)c2)CCCN(C(=O)CSC)C1 (stereo not given),4.52% (inactive)
14,CC(C)(C)c1ccc(C(=O)N2CCCCCC2=O)cc1,13.2% (inactive)
15,C=CC[n+]1c(-c2ccc(C)cc2)csc1Nc1ccc(NC(C)=O)cc1,-13.5% (inactive)
16,O=C1c2ccccc2C(=O)N1CCOc1ccccc1,4.74% (inactive)
17,CC(C)(C)c1ccc(OCCCNCc2ccccc2)cc1,-25.9% (inactive)
18,CCOC(=O)c1cc(-c2ccc(OC)cc2)n[nH]1,-8.16% (inactive)
19,COc1ccc(C(=O)Nc2ccc(C)cn2)c(OC)c1,-36.4% (inactive)
20,O=C(N/N=C/c1ccccn1)c1cc([N+](=O)[O-])cc([N+](=O)[O-])c1,-4.85% (inactive)
21,COc1ccc(C(C(=O)NC2CCCCC2)N(C(=O)CCl)c2ccc(OC)cc2)cc1 (stereo not given),-18.5% (inactive)
22,COc1ccc(N(C(=O)CCl)C(C(=O)NC2CCCCC2)c2cccnc2)cc1 (stereo not given),19.2% (inactive)
23,CCn1c(C)cc(C(=O)CN2C(=O)c3ccccc3S2(=O)=O)c1C,-1.22% (inactive)

row,Compound,"activity change, negative = viability loss"
1,O=C1c2ccccc2S(=O)(=O)N1Cc1nc2ccccc2s1,-8.25% (inactive)
2,CCCC(=O)NC(c1ccc(OC)c(OC)c1)c1cc(Cl)c2cccnc2c1O (stereo not given),-19.8% (inactive)
3,Cn1cc([N+](=O)[O-])c(C(=O)Nc2nc(-c3ccc(Cl)cc3)cs2)n1,-38.5% (inactive)
4,O=C(Nc1nc(-c2ccccn2)cs1)c1ccc(F)c(S(=O)(=O)N2CCOCC2)c1,-3.17% (inactive)
5,CC1CCCCC1NC(=O)/C(C#N)=C/C=C/c1ccccc1[N+](=O)[O-] (stereo not given),-7.65% (inactive)
6,OCC1OC(n2cnc3c(NCc4ccco4)ncnc32)C(O)C1O (stereo not given),1.75% (inactive)
7,COc1cccc(/C=N/NC(=O)CN2CC(c3ccccc3)CC2=O)c1OC (stereo not given),-15.3% (inactive)
8,CCN1CCc2c(sc(NC(=O)c3ccc(S(=O)(=O)N4CCCCCC4)cc3)c2C(=O)NC)C1,-6.08% (inactive)
9,Cc1scc(C(=O)N/N=C/c2ccc([N+](=O)[O-])o2)c1C,-35% (inactive)
10,O=[N+]([O-])c1ccc(Sc2cc[n+]([O-])c3ccccc23)c([N+](=O)[O-])c1,-17.9% (inactive)
11,Cc1ccc(SCCSc2ncccn2)cc1,-15.8% (inactive)
12,O=C(O)C1CCN(C(=O)OCc2ccccc2)CC1,4.11% (inactive)
13,COc1cc(C2C(C#N)=C(N)Oc3cc(N(C)C)ccc32)cc2c1OCO2 (stereo not given),-8.05% (inactive)
14,O=C(O)c1cc2ccccc2c(N=Nc2cccnc2)c1O,-18.6% (inactive)
15,Cc1cc(C)c2c(N)c3cccc(C)c3nc2n1,-41.1% (inactive)
16,CC(=O)Nc1ccc(-c2nc3ccccc3o2)cc1,-3.83% (inactive)
17,OCCNc1c2ccccc2nc2ccccc12,-43.2% (inactive)
18,Cc1nn2c(N)c(-c3ccccc3)cnc2c1-c1ccccc1,-3.35% (inactive)
19,COc1ccc(-c2nc(-c3ccncc3)no2)cc1OC,1% (inactive)
20,C=Cc1ncc(OC)c2c1[nH]c1ccccc12,-18.9% (inactive)
21,Cc1ccc(NC(=O)CN(C)C(=O)Cn2ncc(Cl)c(Cl)c2=O)cc1,-6.4% (inactive)
22,O=C(/C=C/NNC(=O)c1ccccc1)c1ccc([N+](=O)[O-])cc1,-16.6% (inactive)
23,COc1ccc(/C=C/c2cc(C(F)(F)F)on2)cc1,-11.9% (inactive)

row,Compound,"activity change, negative = viability loss"
1,O=[N+]([O-])c1ccc(-n2nnnc2-c2ccccc2)c([N+](=O)[O-])c1,-20.6% (inactive)
2,O=C(CNc1ccc2ccccc2c1)N/N=C/c1ccc([N+](=O)[O-])o1,-26.6% (inactive)
3,Cc1cc(C(=O)N/N=C/c2ccc([N+](=O)[O-])o2)c(C)o1,-26.1% (inactive)
4,Cc1ccccc1OCC(=O)N/N=C/c1ccc([N+](=O)[O-])o1,-32.6% (inactive)
5,Cc1cc(C)cc(OCC(=O)N/N=C/c2ccc([N+](=O)[O-])o2)c1,-22.6% (inactive)
6,O=C(N/N=C/c1ccc([N+](=O)[O-])o1)c1cc2ccccc2o1,-13.3% (inactive)
7,O=C(CNc1cccc([N+](=O)[O-])c1)N/N=C/c1ccc([N+](=O)[O-])o1,-37.9% (inactive)
8,CCN(CC)S(=O)(=O)c1cccc(C(=O)N/N=C/c2ccc([N+](=O)[O-])o2)c1,-3.68% (inactive)
9,Cc1ccc(OCC(=O)N/N=C/c2ccc([N+](=O)[O-])o2)cc1,-5.93% (inactive)
10,O=c1c2ccccc2cnn1CCOc1ccccc1,-38.8% (inactive)
11,CC(C)c1nnc(NC(=O)CCC2CCCCC2)s1,6.44% (inactive)
12,c1cc(CSc2nnc(-c3ccc4c(c3)OCO4)o2)ccn1,-27% (inactive)
13,COCCNC(=O)/C(C#N)=C/c1cccc(/C=C(\C#N)C(=O)NCCOC)c1,-33.3% (inactive)
14,Cc1ccc(C2=NN(C(=O)CCl)C(c3cccs3)C2)o1 (stereo not given),-37.2% (inactive)
15,Cc1ccc([N+](=O)[O-])cc1N1C(=O)CS/C1=N\NC(=O)c1cccnc1,-3.24% (inactive)
16,CC(=O)COc1ccc2cc(-c3ccccc3)c(=O)oc2c1,-2.9% (inactive)
17,O=[N+]([O-])c1ccccc1OCCOc1ccccc1[N+](=O)[O-],-0.336% (inactive)
18,CCOC(=O)C1(Cc2ccccc2)CCCN(CCCn2cccn2)C1 (stereo not given),8.95% (inactive)
19,CN(Cc1ccccc1)C1=CC(=[N+]2CCCCC2)CC(C)(C)C1,-35.9% (inactive)
20,O=C(NCCNc1ccccc1[N+](=O)[O-])c1cc(F)c(F)cc1Cl,-1.52% (inactive)
21,N#CC(C#N)=C1C=CC=CN1/C(=C\c1ccco1)C(=O)c1ccc(Br)cc1,-43% (inactive)
22,CC(C)N1C(=O)S/C(=C\c2ccc(-c3ccc(Cl)c(C(=O)O)c3)o2)C1=O,-8.81% (inactive)
23,Cc1cn(CCC(=O)Nc2ccccc2N2CCOCC2)c2ccccc12,2.75% (inactive)
